In the library only some 3% were active in any assay of this set; here they are far more common.
S16 F2sN tox = Cell viability qHTS assay in S16 Pmp22-F2sN cells; S16 Pmp22-F2sN Schwann cells viability, CellTiter-Glo, 24 h; Potency, µM (series often up to 57.5 µM), for inactives: top-dose activity change, negative = cytotoxicity, most hits filed as cytotoxic; 0.48% of 43,000 active; also: % is scaled to controls: 0 for no effect and ±100 for the full control effect; nearly all actives have a fitted effect of over 65% in size
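Rat S16 Schwann reporter line, 24 h treatment with library compounds delivered at 23 nL per well. Cell viability by CellTiter-Glo luminescence.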
p53null 39C kill = qHTS Screen for Compounds that Selectively Target Cancer Cells with p53 Mutations: Cytotoxicity of p53 Null Cells at the Nonpermissive Temperature; 0.97% of 55,000 active; H1299 p53-null (neo) cells, 39C, ATPlite viability, 24 h; AID 904, 2007; Potency, µM (doses to about 46.1 µM), for inactives: top-dose activity, negative = cell killing, usual class: cytotoxic;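 also: 0% = DMSO only and -100% = full killing by 100 µM tamoxifen; nearly all actives have a fitted effect of over 50% in size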
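Temperature-shift cytotoxicity format: compound titrations on p53-null or A138V-expressing H1299 cells held 24 hr at 39C, cell ATP then measured, AC50 from Hill model.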
GALC G270D up = A Novel Cell-Based Assay to Identify Small Molecules for B -Galactocerebrosidase | P54803 | 145M-Twi-hGALC-G270D cells (Twitcher mouse brain line with human GALC G270D), HMU-beta-Gal fluorescence, 48 h | Potency, µM (highest dose often 57.5 µM), most hits filed as activators | 0.1% of 45,000 active; also: 0% is about no effect; nearly all actives have a fitted effect of over 65% in size
Target sequence (P54803 whole entry G286D): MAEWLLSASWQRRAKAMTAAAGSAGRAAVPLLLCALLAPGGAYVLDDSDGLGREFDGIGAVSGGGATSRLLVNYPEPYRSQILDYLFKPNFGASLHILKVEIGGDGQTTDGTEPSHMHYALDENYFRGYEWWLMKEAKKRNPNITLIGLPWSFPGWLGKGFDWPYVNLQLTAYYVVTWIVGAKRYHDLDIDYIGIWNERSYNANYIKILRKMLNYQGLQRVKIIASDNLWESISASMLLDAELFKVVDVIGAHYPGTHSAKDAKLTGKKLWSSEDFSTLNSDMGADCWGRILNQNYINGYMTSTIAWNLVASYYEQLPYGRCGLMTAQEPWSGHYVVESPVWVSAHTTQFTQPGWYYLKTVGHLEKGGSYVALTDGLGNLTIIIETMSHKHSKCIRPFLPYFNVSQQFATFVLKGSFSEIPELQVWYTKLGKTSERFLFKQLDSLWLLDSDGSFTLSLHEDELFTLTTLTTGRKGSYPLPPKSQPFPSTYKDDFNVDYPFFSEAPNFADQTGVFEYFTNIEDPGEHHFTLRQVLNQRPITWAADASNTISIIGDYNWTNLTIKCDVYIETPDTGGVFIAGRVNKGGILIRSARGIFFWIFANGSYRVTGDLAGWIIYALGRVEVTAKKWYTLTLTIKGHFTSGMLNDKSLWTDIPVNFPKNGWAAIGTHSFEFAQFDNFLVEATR
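Fluorogenic HMU-b-Gal hydrolysis (0.1 mM final, pH 5.2 citrate-phosphate with 1 mg/mL sodium taurocholate; carbonate stop buffer) measures mutant GALC activity after compound treatment of live 145M-Twi Twitcher brain cells stably carrying human GALC-G270D, with wild-type GALC line alongside; activation sought.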
mTORC1 inh = Acumen qHTS Assay for Inhibitors of the mTORC1 Signaling Pathway in MEF (Tsc2-/-, p53-/-) Cells: Sytravon | Tsc2-/- p53-/- MEF, phospho-rpS6 immunofluorescence/PI, 24 h | 0.78% of 44,000 active | Potency, µM (titrated, usually from 38.3 µM), inactives show at the highest dose activity change, negative = inhibition, hits mostly inhibitors;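 also: plate controls were DMSO for no effect and rapamycin for full effect; nearly all actives have a fitted effect of over 50% in size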
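Read-out: phospho-S6 Alexa-488 intensity over PI intensity per well, scored as % active cells using thresholds from rapamycin (7.5 nM) and DMSO controls. Tsc2-/-, p53-/- MEFs exposed to compound for 24 h; PI cell count recorded as viability.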
p53null 32C kill = qHTS Screen for Compounds that Selectively Target Cancer Cells with p53 Mutations: Cytotoxicity of p53 Null Cells at the Permissive Temperature; H1299-neo p53 null cells, ATP luminescence, 24 h, 32C; Potency, µM (highest dose often 46.1 µM), for inactives: at the top dose activity change, negative = cytotoxicity, hits mostly cytotoxic; 0.62% of 55,000 active; AID 903, 2007;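 also: 0% = DMSO only and -100% = full killing by 100 µM tamoxifen; nearly all actives have a fitted effect of over 55% in size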
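Cytotoxicity: H1299-neo (no p53), 32C, 24 h treatment. Concentrations up to 46 uM. Readout cellular ATP, luminescence. Normalization to DMSO basal and tamoxifen 100 uM maximal kill.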
PMP22 txn prim = Cell-based coincidence reporter assay to measure PMP22 gene transcription in S16 Pmp22-F2sN cells - Primary screen | AID 1508649, 2021 | 2% of 43,000 active | Potency, µM (series often up to 57.5 µM), inactives show top-dose activity change, negative = inhibition, usual class: inhibitors | S16 Pmp22-F2sN Schwann cells (luciferase reporters placed in the Pmp22 gene), FLuc/NLuc coincidence luminescence, 24 h; active = clear falling dose curves in both reporters; inconclusive = both reporters move, but less clearly or upward; inactive = either reporter flat; the % is the NLuc reporter signal; also: % is scaled to controls: 0 for no effect and ±100 for the full control effect
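Reporter cells (S16 Pmp22-F2sN, 500–1,000 per well) exposed to compounds for 24 h, 37C, 5% CO2; lysis with FLuc read after 10 min, then Stop&Glo and NLuc read after 10 min.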
* = called active by the depositor; i = inactive; u = inconclusive; x = no result given; [ ] = another dose, or the depositor's remark. Unless noted, calls follow the shape of the dose curve; as a rule, active = well fitted curve in the direction sought with a large enough effect; inconclusive = small, poorly fitted or top-dose-only effect, or another doubt; inactive = no such curve, though single readings can be large; an effect the other way counts as inactive or inconclusive. Potency is read from the fitted curve at half-maximal effect.

SMILES | S16 F2sN tox | p53null 39C kill | GALC G270D up | mTORC1 inh | p53null 32C kill | PMP22 txn prim
CS(=O)(=O)c1oc(-c2ccc(F)cc2)nc1S(=O)(=O)c1ccc(Cl)cc1 | 5.6µM* | u | i | u | u | 4.5µM*
CN(C)c1ccc(-c2nnc3n(Cc4ccccc4)c(=O)c4ccccc4n23)cc1 | 4% | 16% | i | 3% | 5% | u
CCOC(=O)c1ccccc1NC(=O)c1ccc2c(Cl)c3c(nc2c1)CCC3 | 9% | u | i | 0% | u | -7%
CCCCNC(=O)c1ccc2c(c1)N=C(CC)c1ccccc1S2 | u | u | i | u | -3% | 12µM*
CCOc1ccc(OCC)c(NC(=O)c2cc3ccccn3n2)c1 | x | -4% | x | 1% | -17% | x
COc1ccc(C(=O)Nc2cc(-c3nc4ccccc4s3)ccc2OC)cc1 | u | -8% | i | 16µM* | 4% | u
CCOc1ccc(/C=C/c2nc3ccccc3n2S(=O)(=O)c2ccc(Br)cc2)cc1 | -7% | 7.9µM* | i | -2% | 13µM* | -1%
COc1ccc(C(=O)CC2(O)C(=O)N(Cc3cccc(C(F)(F)F)c3)c3ccccc32)cc1 (stereo not drawn) | u | u | i | u | 15% | u
CCC(Sc1nc2ccccc2c2nc(CCn3c(C)nc4ccccc43)nn12)C(=O)Nc1ccc(F)cc1 (stereo not drawn) | 3% | 4% | i | 2% | 10% | 7%
Cc1cccc(NC(=O)CSc2nnc(-c3ccccc3C)o2)c1 | x | 10µM* | x | x | -20% | x
CC(=O)N1CCCc2cc(S(=O)(=O)N(CCN(C)C)Cc3ccccc3)ccc21 | 7% | 10µM* | i | -8% | -10% | -28%
Cc1ccc(OCC(=O)NCC(c2ccc(Cl)cc2)N2CCOCC2)cc1C (stereo not drawn) | 2% | -19% | i | -2% | -7% | -15%
CC1=Nc2cc(C(=O)NCCc3ccc(Cl)cc3)ccc2Sc2ccc(C)cc21 | u | 29% | i | -16% | 11% | 9.5µM*
Cc1ccc(NC(=O)c2cc(-c3ccc(Br)s3)nc3ccccc23)cc1F | 32µM* | -21% | i | -9% | -12% | u
COc1ccc(Cl)cc1NC(=O)Cn1c(=O)n(CCCC(=O)NCCc2ccc(OC)c(OC)c2)c(=O)c2ccccc21 | -13% | u | i | -16% | 1% | u
CS(=O)(=O)c1ncc(Cl)c(C(=O)Nc2c(C(=O)c3ccc(Cl)cc3)oc3ccccc23)n1 | 1% | 2% | i | 1% | 0% | -18%
CC(C)(C)c1ccc(C(=O)Nc2onc3c2CCCC3)cc1 | u | u | i | 1% | 16µM* | -25%
Cc1ccc(OCC(=O)Nc2ccc(C(=O)OCc3cc(=O)n4c(C)csc4n3)cc2)cc1 | -11% | -25% | i | 22% | -8% | u
CCCN(CCC)CCNC(=O)CS(=O)Cc1nc(-c2ccc(OC)c(OC)c2)oc1C (stereo not drawn) | 6% | 14% | i | -13% | -5% | 0%
Cn1c(=O)c2cc(C(=O)NCCCN3CCN(c4ccccc4F)CC3)sc2c2ccccc21 | -14% | -9% | i | 6% | 2% | u
O=S(=O)(NCC(c1cccs1)S(=O)(=O)c1ccccc1)c1ccccc1 (stereo not drawn) | 10µM* | 5% | i | u | -3% | 15µM*
c1ccc(N2CCN(c3ncnc4c3nc3n4CCCC3)CC2)cc1 | u | -13% | i | 1% | -11% | u
COc1ccc(S(=O)(=O)NCC(c2cccs2)S(=O)(=O)c2ccc(C)cc2)cc1F (stereo not drawn) | u | 2% | i | -1% | 5% | u
COc1ccc(NC(=O)c2ccc(NC(=O)CCS(=O)(=O)c3cccs3)cc2)cc1 | 1% | u | i | -23% | 2% | u
COc1ccc(C(CC(=O)Nc2cccc(C)c2C)N2Cc3ccccc3C2=O)cc1 (stereo not drawn) | x | 10% | x | -1% | -3% | x
SMILES | S16 F2sN tox | p53null 39C kill | GALC G270D up | mTORC1 inh | p53null 32C kill | PMP22 txn prim
COCCNC(=O)c1ccc(NC(=O)N2CCCCc3ccccc32)cc1 | 0% | 10% | i | -2% | 0% | -11%
COC(=O)NCC(c1cccnc1)N1CCOCC1 (stereo not drawn) | x | 4% | x | x | 4% | x
O=S(=O)(NCC(c1ccco1)S(=O)(=O)c1cccs1)c1ccc(F)c(C(F)(F)F)c1 (stereo not drawn) | 2.5µM* | -2% | i | -7% | 0% | 7.3µM*
COc1cccc(NC(=O)CSc2nnc(-c3cccc(OC)c3)o2)c1 | -8% | 6.3µM* | i | -15% | 16µM* | -15%
COc1ccc(S(=O)(=O)NCC(c2ccco2)S(=O)(=O)c2cccs2)cc1OC (stereo not drawn) | 20µM* | -1% | i | -2% | 2% | u
COc1ccc(N2Cc3cccc(C(=O)Nc4ccc(C)cc4)c3C2=O)cc1 | u | -10% | i | -14% | -6% | u
CCN1CCN(c2cc(C)c3cc(NC(=O)c4cc(OC)cc(OC)c4)ccc3n2)CC1 | u | u | i | 13µM* | u | u
Cc1ccccc1Oc1nc2c(C)cccn2c(=O)c1/C=C(\C#N)C(=O)Nc1c(C)n(C)n(-c2ccccc2)c1=O | x | x | x | x | 5% | x
COc1ccc(C(C)=O)cc1CSc1nc(NCc2ccc(Cl)cc2)c2ccccc2n1 | 1% | -2% | i | -8% | -10% | -13%
COc1ccc(C2CC(=O)Nc3cc4c(cc32)OCO4)c(OC)c1 (stereo not drawn) | -18% | -21% | i | -21% | 28% | u
COc1ccccc1CN1COc2ccc3c(oc(=O)c4ccccc43)c2C1 | 14% | 13% | i | u | -3% | -56%
COc1ccc(-c2cc3ccc(O)c(CN4CCCC(C)C4)c3oc2=O)cc1OC (stereo not drawn) | -2% | -6% | 22µM* | -4% | 1% | 10%
O=C(Nc1noc2ccccc12)c1ccc(F)cc1 | -1% | u | i | 3% | 13µM* | -23%

Source: PubChem BioAssay
